This passage reports Potency and activity, negative = inhibition results from PubChem BioAssay (Tox21).

Inconclusive results are not listed. Entries that show only a call come without a potency. Unmarked numbers belong to inactive results. Active and inactive are the calls of the source. The call rests on the fitted dose curve; in most records, active means well fitted inhibition curve with a large enough effect in the repeat runs; inconclusive means weak or mixed curves; inactive means no such curve, though single readings can be large or run the other way.
Potency means the concentration at half of the fitted maximal effect.

This assay can be described thus: qHTS assay to identify small molecule antagonists of the estrogen related receptor (ERR) signaling pathway from Tox21 library (AID 1224848). Further: nearly all actives have a fitted effect of over 50% in size. The note with it: ERR reporter cell line, luciferase antagonist mode, 18 h; series mostly up to 92.4 µM. The source says:
U.S. Tox21 Program National Center for Advancing Translational Sciences [NCATS] NIH Chemical Genomics Center [NCGC] U.S. Environmental Protection Agency [EPA] National Institutes of Environmental Health Sciences [NIEHS] National Toxicology Program [NTP] U.S. Food and Drug Administration [FDA] Tox21 Assay Overview: Estrogen related receptors (ERRs), the first orphan nuclear receptors discovered, play an important role in the control of cellular energy metabolism. ERRs are required for high-energy production in response to the environmental challenges. ERR-alpha was also identified as an adverse marker for breast cancer progression; ERR-alpha-positive tumors have a poor prognosis. To screen and to identify environmental compounds that perturb the ERR signaling pathways could provide valuable information for potential therapeutic or preventive measures in the treatment of metabolic disease. For identifying ERR antagonists, ERR cell line (provided by NTP) has been used to screen Tox21 10K library.
Tox21 Assay Protocol Summary: The ERR cells were dispensed at 2,000 cells/5 ul/well in 1536-well white plates using a Multidrop dispenser. After the assay plates were incubated at a 37 C/5% CO2 incubator for 6 hours, 23 nL of compounds dissolved in DMSO, positive and negative controls or DMSO only was transferred to the assay plate by a pin tool. The plates were incubated at 37 C for 18 hours. 4 ul/well of One-Glo reagent was added into the assay plates using a Flying Reagent Dispenser. After 30-minute incubation at room temperature, the luminescence intensity in the plates was measured using a ViewLux plate reader.
As for `c1cc(CN2CCCCC2)cc(OCCCNc2nc3ccccc3s2)c1`, the Potency is 23.7 µM (active). On the same count and under the same terms, for `COc1ccc(COC=O)cc1` the value was “inactive”; for `CNc1ncnc2nc[nH]c12`, “inactive”. On the same count and under the same terms, for `O=S(=O)(O)c1ccccc1O` the value was “inactive”; for `CC(=O)O[C@H](CC(=O)[O-])C[N+](C)(C)C`, “inactive”. With `CCC(C(=O)NC(N)=O)c1ccccc1` (stereo not given), the Potency entry is “inactive”. `C1CCCCCCCCCCC1`: the activity, negative = inhibition was -2.47% [at 19 µM].

For `CCCCCCOC(=O)c1ccccc1O`, the Potency result was “inactive”. Same read-out and setting: for `Nc1ncnc2c1ncn2Cc1c(F)cccc1Cl` the value was “inactive”. On to `CCCCN(CCO)CCO`, for which the Potency result was “inactive”. On the same count and under the same terms, for `COC[C@H](c1ccc(C(F)(F)F)cc1)N1CCN(C2(C)CCN(C(=O)c3c(C)ncnc3C)CC2)C[C@H]1C` the value was “inactive”; for `COc1cccc(Br)c1`, “inactive”. As to `CCCOCC(C)OCC(C)O` (stereo not given), the Potency result was “inactive”. Same read-out and setting: for `CN(C)C(=O)Nc1ccccc1` the value was “inactive”; for `Oc1ccc2c(c1)OC[C@@H](N1CCC(O)(c3ccc(F)cc3)CC1)[C@H]2O`, “inactive”; for `CCCCCCOC(=O)CC(CC(=O)OCCCCCC)(OC(=O)CCC)C(=O)OCCCCCC`, “inactive”. On the same count and under the same terms, the entry for `CC12CCC(CC1=O)C2(C)C` (stereo not given) is “inactive”. The same measure, in the same setting: for `CCC(=O)Nc1cccc(N)c1` the value was “inactive”; for `CN(C)N=Nc1ccccc1`, “inactive”; for `O=c1[nH]c2ccccc2c(=O)n1CCCl`, “inactive”. Consider `Nc1ccn(C2CO[C@H](CO)O2)c(=O)n1` (stereo not given in full), for which the Potency result is “inactive”. The same measure, in the same setting: for `COC(=O)C1=C(C)NC(C)=C(C(=O)OCC(C)=O)C1c1ccccc1[N+](=O)[O-]` (stereo not given) the value was “inactive”; for `C=C(C)[C@@H]1CCC2=CC(=O)C[C@@H](C)[C@]2(C)C1`, “inactive”. In the case of `C#CC(C)(O)CC(C)C` (stereo not given), the Potency entry is “inactive”. The same measure, in the same setting: the entry for `CC(C)c1cccc(C(C)C)c1N` is “inactive”; for `CCO[Si](C)(OCC)OCC` it is “inactive”. Regarding `COc1ccc2cc(C=O)ccc2c1`, the Potency result was “inactive”. Same read-out and setting: the entry for `COC(=O)c1ccc(C(=O)OC)c(C(=O)OC)c1` is “inactive”; for `COC(=O)[C@H]1[C@H]2C[C@@H]3c4[nH]c5cc(OC)ccc5c4CCN3C[C@H]2C[C@@H](OC(=O)COc2ccc(OC)cc2)[C@@H]1OC` it is “inactive”; for `CN(C)C(=O)C(CCN1CCC(O)(c2ccc(Cl)cc2)CC1)(c1ccccc1)c1ccccc1` it is 21.1 µM (active).

Regarding `Cc1ccccc1Br`, the Potency result was “inactive”.

On to `O=C(O)c1cccc(C(=O)O)n1`, for which the Potency result is “inactive”. With `CC(C)(O)Cc1ccccc1`, the Potency entry is “inactive”. Still for that read-out and setting: the entry for `CN1[C@@H]2CC[C@H]1CC(NC(=O)n1c(=O)[nH]c3ccccc31)C2` (stereo not given in full) is “inactive”; for `CC1(C)SC(C)(C)SC(C)(C)S1` it is “inactive”; for `Cc1onc(-c2ccccc2)c1-c1ccc(S(N)(=O)=O)cc1` it is 13.3 µM (active). The same measure, in the same setting: for `Nc1nc2c(ncn2CCC(CO)CO)c(=O)[nH]1` the value was “inactive”; for `O=[N+]([O-])c1ccc(Oc2ccc([N+](=O)[O-])cc2)cc1`, “inactive”; for `CCCCCCCCN(C)CCCCCCCC`, “inactive”. As to `CCCCCCCCCCCCCCC`, the Potency result was “inactive”.
